Test results taken from article PMC7862700, “An all-to-all approach to the identification of sequence-specific readers for epigenetic DNA modifications on cytosine”.

Assays:
Test in all cases: DAPPL (digital affinity profiling via proximity ligation, sequencing); 10 mM Tris-HCl pH 7.5, 50 mM NaCl, 1 mM DTT, 4% glycerol, room temperature, 30 min; GST-TFs on glutathione beads, 16-mer random dsDNA library, 0.1% formaldehyde crosslink after washing; high values mean tight binding
Details in all cases: protein: recombinant; tags: N-terminal GST; dsDNA, one strand shown
FEV = biological target: T1, FEV (Homo sapiens, UniProt Q99581 1-238)
T1 sequence: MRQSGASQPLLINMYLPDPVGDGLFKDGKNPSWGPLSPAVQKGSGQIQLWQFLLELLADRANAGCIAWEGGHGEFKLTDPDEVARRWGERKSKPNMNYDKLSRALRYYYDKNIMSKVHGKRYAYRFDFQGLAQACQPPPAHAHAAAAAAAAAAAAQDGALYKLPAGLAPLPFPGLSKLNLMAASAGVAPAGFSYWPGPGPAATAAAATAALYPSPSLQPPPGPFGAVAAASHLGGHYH
Outline: (§1)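 Yeast served to express human transcription factors as GST fusions, which were then captured on glutathione beads and labelled with DNA barcodes. Pooled with a tag-only sample, they were incubated with 200 nmole of a 16-mer random double-stranded DNA library for 30 min at room temperature in Tris/NaCl/DTT/glycerol buffer, washed, crosslinked with 0.1% formaldehyde, ligated by proximity, amplified by PCR and sequenced. Dividing each hexamer's read frequency for a factor by its frequency for the tag-only sample gives the binding signal.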

ETV5 = ETV5 (Homo sapiens, UniProt P41161 1-510)
ETV5, sequence (P41161 whole entry): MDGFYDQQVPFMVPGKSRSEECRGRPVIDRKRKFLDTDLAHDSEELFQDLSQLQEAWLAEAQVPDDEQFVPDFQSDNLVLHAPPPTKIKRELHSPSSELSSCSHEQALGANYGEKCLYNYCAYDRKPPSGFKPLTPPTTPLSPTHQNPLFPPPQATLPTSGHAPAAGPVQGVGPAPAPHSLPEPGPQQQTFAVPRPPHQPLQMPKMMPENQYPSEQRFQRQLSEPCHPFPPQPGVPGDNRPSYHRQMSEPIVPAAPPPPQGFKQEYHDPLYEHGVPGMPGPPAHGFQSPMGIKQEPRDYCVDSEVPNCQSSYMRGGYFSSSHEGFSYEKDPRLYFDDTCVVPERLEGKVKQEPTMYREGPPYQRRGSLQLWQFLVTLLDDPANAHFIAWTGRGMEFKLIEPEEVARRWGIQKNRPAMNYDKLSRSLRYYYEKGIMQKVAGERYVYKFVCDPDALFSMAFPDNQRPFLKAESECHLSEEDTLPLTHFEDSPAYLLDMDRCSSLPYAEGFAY
Outline: as §1

SPIC = biological target: T2, SPIC (Homo sapiens, UniProt Q8N5J4 1-248)
T2 sequence: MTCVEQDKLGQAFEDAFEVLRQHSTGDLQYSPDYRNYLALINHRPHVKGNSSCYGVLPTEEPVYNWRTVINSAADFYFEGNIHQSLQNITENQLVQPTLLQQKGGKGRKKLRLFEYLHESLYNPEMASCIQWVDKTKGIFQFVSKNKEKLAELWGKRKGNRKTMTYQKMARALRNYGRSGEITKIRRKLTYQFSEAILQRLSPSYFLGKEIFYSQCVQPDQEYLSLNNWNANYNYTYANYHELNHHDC
Outline: as §1

ELF4 = ELF4 (Homo sapiens, UniProt Q99607 1-663)
ELF4, sequence (Q99607 whole entry): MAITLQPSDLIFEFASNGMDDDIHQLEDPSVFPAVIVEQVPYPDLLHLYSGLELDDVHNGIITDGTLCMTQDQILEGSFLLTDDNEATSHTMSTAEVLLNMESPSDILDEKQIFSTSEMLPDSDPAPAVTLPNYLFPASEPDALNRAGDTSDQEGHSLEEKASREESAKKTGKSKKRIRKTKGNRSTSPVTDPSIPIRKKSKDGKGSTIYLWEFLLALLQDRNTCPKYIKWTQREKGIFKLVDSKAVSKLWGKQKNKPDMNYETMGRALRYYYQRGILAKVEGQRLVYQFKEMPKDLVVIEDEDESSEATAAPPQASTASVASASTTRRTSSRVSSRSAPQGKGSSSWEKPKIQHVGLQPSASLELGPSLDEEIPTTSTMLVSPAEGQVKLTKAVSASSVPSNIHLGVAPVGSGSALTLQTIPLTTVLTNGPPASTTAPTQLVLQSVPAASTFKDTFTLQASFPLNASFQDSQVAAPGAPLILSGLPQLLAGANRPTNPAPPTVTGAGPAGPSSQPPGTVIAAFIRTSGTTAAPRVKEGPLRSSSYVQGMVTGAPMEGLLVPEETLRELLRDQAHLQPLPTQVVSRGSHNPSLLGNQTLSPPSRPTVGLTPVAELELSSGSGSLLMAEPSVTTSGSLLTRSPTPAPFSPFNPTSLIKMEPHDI
Outline: as §1

ELK4 = biological target: T3, ELK4 (Homo sapiens, UniProt P28324-2 1-405)
T3 sequence: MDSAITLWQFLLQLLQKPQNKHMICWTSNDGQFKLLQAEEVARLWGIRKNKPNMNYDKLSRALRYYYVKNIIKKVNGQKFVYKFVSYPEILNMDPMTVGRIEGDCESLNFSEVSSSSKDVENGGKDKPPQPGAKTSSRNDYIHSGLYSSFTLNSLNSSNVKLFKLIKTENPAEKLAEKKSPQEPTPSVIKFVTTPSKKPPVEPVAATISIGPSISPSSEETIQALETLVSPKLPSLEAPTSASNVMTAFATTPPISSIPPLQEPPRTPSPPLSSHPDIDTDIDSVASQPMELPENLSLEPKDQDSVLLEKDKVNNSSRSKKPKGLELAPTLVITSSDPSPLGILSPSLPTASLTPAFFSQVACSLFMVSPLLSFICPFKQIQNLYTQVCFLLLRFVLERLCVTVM
Outline: as §1

ETV2 = biological target: T4, ETV2 (Homo sapiens, UniProt O00321 1-342)
T4 sequence: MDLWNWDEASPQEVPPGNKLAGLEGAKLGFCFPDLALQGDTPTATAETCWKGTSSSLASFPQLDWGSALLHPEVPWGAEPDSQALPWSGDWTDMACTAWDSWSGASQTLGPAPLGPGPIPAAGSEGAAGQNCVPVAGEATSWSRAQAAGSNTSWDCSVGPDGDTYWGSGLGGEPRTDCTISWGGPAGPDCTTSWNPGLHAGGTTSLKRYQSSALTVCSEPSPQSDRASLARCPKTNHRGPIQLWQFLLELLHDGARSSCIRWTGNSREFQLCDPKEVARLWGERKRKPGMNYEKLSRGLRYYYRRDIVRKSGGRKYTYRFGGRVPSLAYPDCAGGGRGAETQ
Outline: as §1

ELF3 = biological target: T5, ELF3 (Homo sapiens, UniProt P78545 1-371)
T5 sequence: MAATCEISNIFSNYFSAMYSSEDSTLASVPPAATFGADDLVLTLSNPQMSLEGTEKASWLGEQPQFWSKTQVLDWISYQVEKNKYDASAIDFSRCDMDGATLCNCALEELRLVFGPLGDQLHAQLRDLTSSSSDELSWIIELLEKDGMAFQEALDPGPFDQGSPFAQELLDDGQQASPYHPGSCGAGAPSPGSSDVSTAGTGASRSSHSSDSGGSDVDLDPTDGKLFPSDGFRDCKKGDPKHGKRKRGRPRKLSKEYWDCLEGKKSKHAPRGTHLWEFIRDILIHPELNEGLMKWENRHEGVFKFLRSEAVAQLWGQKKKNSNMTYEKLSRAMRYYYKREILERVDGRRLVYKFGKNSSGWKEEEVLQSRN
Outline: as §1

ETV1 = ETV1 (Homo sapiens, UniProt P50549 1-477)
ETV1, sequence (P50549 whole entry): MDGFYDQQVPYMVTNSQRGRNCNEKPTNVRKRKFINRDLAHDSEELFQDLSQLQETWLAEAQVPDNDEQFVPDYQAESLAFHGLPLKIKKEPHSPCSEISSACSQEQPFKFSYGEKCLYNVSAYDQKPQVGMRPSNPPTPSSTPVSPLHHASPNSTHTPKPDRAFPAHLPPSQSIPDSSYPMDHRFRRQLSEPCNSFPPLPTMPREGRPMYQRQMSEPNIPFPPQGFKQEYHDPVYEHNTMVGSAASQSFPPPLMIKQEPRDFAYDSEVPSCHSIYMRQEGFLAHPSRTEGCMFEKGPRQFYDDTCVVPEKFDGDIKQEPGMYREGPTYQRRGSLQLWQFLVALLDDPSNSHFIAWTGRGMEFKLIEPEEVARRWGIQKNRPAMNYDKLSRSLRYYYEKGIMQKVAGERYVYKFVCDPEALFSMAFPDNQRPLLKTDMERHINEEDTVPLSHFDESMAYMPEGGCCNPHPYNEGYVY
Outline: as §1

ERF = biological target: T6, ERF (Homo sapiens, UniProt P50548 1-548)
T6 sequence: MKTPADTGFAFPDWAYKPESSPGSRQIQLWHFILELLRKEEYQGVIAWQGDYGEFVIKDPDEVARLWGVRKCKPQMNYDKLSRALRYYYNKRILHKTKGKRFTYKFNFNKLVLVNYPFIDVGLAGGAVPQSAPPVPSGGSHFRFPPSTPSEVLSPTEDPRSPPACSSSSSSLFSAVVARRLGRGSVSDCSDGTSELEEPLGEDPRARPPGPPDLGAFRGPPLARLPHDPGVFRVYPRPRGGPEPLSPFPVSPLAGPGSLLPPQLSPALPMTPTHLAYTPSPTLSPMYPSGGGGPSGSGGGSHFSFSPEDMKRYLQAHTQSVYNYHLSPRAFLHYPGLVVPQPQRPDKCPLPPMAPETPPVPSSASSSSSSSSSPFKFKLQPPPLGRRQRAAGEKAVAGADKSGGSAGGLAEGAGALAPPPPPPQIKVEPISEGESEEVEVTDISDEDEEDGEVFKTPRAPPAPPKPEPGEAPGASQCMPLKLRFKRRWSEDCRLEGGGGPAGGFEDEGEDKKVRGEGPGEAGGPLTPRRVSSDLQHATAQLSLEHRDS
Outline: as §1

ETV3L = biological target: T7, ETV3L (Homo sapiens, UniProt Q6ZN32 1-361)
T7 sequence: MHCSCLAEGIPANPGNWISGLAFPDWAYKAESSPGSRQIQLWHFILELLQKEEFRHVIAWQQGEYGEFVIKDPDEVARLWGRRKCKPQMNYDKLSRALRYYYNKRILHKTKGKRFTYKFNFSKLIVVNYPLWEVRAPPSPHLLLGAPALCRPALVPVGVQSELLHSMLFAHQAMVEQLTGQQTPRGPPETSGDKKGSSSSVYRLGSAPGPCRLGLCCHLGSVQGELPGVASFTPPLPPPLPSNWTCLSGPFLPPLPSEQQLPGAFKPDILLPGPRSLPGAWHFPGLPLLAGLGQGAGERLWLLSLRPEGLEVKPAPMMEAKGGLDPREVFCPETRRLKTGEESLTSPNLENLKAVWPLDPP
Outline: as §1

ETS2 = biological target: T8, ETS2 (Homo sapiens, UniProt P15036 1-469)
T8 sequence: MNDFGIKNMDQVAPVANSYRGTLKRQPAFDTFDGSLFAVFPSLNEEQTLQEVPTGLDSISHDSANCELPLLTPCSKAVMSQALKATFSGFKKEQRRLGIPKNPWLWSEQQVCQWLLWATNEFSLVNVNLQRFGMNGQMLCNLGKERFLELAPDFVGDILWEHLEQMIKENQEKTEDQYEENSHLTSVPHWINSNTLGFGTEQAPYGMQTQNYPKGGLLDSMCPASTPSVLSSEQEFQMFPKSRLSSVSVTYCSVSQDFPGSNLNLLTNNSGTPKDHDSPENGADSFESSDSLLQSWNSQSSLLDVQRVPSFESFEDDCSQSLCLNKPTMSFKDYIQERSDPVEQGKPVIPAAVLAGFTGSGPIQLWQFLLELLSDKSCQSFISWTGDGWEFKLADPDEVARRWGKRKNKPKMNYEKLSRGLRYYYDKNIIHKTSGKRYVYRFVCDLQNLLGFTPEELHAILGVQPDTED
Outline: as §1

SPDEF = biological target: T9, SPDEF (Homo sapiens, UniProt O95238 1-335)
T9 sequence: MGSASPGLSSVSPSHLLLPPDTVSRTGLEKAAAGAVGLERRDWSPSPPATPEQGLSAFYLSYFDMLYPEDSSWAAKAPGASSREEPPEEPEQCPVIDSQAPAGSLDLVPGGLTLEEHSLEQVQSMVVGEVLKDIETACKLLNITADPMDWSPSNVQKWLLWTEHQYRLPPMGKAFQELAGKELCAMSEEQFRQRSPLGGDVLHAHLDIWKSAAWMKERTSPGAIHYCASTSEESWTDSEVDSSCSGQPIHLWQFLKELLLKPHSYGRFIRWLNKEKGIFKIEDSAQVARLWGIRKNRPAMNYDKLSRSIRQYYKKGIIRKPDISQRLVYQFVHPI
Outline: as §1

ETV7 = biological target: T10, ETV7 (Homo sapiens, UniProt Q9Y603 1-341)
T10 sequence: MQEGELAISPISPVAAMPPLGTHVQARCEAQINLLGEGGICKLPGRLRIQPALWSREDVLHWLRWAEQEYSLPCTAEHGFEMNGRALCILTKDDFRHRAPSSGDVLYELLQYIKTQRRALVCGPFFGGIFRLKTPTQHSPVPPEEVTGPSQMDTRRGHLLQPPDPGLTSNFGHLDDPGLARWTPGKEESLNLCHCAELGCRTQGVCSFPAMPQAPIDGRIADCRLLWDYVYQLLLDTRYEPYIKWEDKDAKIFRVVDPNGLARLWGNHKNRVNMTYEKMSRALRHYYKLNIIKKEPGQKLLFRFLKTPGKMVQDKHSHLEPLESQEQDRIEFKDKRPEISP
Outline: as §1

ELF5 = biological target: T11, ELF5 (Homo sapiens, UniProt Q9UKW6-2 1-255)
T11 sequence: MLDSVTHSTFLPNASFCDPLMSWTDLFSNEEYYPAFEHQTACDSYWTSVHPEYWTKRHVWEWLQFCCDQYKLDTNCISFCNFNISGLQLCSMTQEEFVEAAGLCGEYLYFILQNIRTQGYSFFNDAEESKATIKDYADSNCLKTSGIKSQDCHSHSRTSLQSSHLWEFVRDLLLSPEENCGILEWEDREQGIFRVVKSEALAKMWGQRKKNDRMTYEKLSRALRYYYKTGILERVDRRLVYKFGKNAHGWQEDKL
Outline: as §1

ETV6 = ETV6 (Homo sapiens, UniProt P41212 1-452)
ETV6, sequence (P41212 whole entry): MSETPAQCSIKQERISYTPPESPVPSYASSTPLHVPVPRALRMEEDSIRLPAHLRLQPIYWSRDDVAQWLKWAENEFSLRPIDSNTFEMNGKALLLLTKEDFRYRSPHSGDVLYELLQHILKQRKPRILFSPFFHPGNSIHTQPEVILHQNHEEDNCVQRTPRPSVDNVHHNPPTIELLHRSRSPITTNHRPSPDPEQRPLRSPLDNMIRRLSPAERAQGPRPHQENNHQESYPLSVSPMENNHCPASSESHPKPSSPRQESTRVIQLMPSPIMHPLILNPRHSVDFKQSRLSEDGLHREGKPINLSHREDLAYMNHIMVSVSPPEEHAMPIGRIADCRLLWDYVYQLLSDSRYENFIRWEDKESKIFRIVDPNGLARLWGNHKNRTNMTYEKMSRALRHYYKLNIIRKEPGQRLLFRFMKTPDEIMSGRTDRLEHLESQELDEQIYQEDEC
Outline: as §1

ETV3 = biological target: T12, ETV3 (Homo sapiens, UniProt P41162-2 1-143)
T12 sequence: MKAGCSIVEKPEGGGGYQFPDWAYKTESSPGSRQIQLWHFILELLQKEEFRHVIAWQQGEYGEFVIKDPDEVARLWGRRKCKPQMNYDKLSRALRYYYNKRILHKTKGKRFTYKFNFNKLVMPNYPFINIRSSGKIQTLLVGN
Outline: as §1

Sequence | binding signal (FEV) | binding signal (ETV5) | binding signal (SPIC) | binding signal (ELF4) | binding signal (ELK4) | binding signal (ETV2) | binding signal (ELF3) | binding signal (ETV1) | binding signal (ERF) | binding signal (ETV3L) | binding signal (ETS2) | binding signal (SPDEF) | binding signal (ETV7) | binding signal (ELF5) | binding signal (ETV6) | binding signal (ETV3)
TGTCTG | 1.15 fold enrichment (6-mer frequency, TF over GST control) | 1.09 fold enrichment (6-mer frequency, TF over GST control) | 1.33 fold enrichment (6-mer frequency, TF over GST control) | 1.04 fold enrichment (6-mer frequency, TF over GST control) | 1.02 fold enrichment (6-mer frequency, TF over GST control) | 1.21 fold enrichment (6-mer frequency, TF over GST control) | 1.21 fold enrichment (6-mer frequency, TF over GST control) | 1.04 fold enrichment (6-mer frequency, TF over GST control) | 1.09 fold enrichment (6-mer frequency, TF over GST control) | 1.05 fold enrichment (6-mer frequency, TF over GST control) | 1.09 fold enrichment (6-mer frequency, TF over GST control) | 1.15 fold enrichment (6-mer frequency, TF over GST control) | 1.02 fold enrichment (6-mer frequency, TF over GST control) | 1.15 fold enrichment (6-mer frequency, TF over GST control) | 1.12 fold enrichment (6-mer frequency, TF over GST control) | –
GTCCTC | 1.12 fold enrichment (6-mer frequency, TF over GST control) | 1.21 fold enrichment (6-mer frequency, TF over GST control) | 1.14 fold enrichment (6-mer frequency, TF over GST control) | 1.27 fold enrichment (6-mer frequency, TF over GST control) | 1.34 fold enrichment (6-mer frequency, TF over GST control) | 1.4 fold enrichment (6-mer frequency, TF over GST control) | 1.16 fold enrichment (6-mer frequency, TF over GST control) | 1.25 fold enrichment (6-mer frequency, TF over GST control) | 1.19 fold enrichment (6-mer frequency, TF over GST control) | 1.22 fold enrichment (6-mer frequency, TF over GST control) | 1.14 fold enrichment (6-mer frequency, TF over GST control) | 1.19 fold enrichment (6-mer frequency, TF over GST control) | 1.39 fold enrichment (6-mer frequency, TF over GST control) | 1.32 fold enrichment (6-mer frequency, TF over GST control) | 1.06 fold enrichment (6-mer frequency, TF over GST control) | 1.2 fold enrichment (6-mer frequency, TF over GST control)
